Source: PubChem BioAssay (NCI)
About 83,000 compounds went through this panel and 20% of them were active in at least one assay; those are over-represented in the sample as a whole.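 Plates (96-well) were seeded with cells, treated with compound at one concentration, and incubated for 48 hours before percent growth was determined.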 Values without a mark were called inactive. Active and inactive are the calls of the source. Rule for the calls: active = growth percent below 10; inactive = the rest.

Legend:
Experiment in all cases: NCI-60 one-dose screen, 48 h (100 = growth as untreated, 0 = no growth, -100 = all killed)
NCI-H23 lung = conditions: 10 µM unless noted
NCI-H226 lung = conditions: 10 µM unless noted
NCI-H322M lung = conditions: 10 µM unless noted
HOP-62 NSCLC = conditions: 10 µM unless noted
NCI-H460 lung = conditions: 10 µM unless noted
HOP-92 NSCLC = conditions: 10 µM unless noted
NCI-H522 lung = conditions: 10 µM unless noted
A549/ATCC NSCLC = conditions: 10 µM unless noted
786-0 renal = conditions: 10 µM unless noted
COLO 205 colon = conditions: 10 µM unless noted
DU-145 prostate = conditions: 10 µM unless noted
K-562 leukemia = conditions: 10 µM unless noted
MALME-3M melanoma = conditions: 10 µM unless noted
MDA-MB-231 breast = conditions: 10 µM unless noted
RXF 393 renal = conditions: 10 µM unless noted
SF-268 CNS = conditions: 10 µM unless noted
SF-295 CNS = conditions: 10 µM unless noted
SF-539 CNS = conditions: 10 µM unless noted
UACC-257 melanoma = conditions: 10 µM

Row | SMILES | growth (NCI-H23 lung) | growth (NCI-H226 lung) | growth (NCI-H322M lung) | growth (HOP-62 NSCLC) | growth (NCI-H460 lung) | growth (HOP-92 NSCLC) | growth (NCI-H522 lung) | growth (A549/ATCC NSCLC) | growth (786-0 renal) | growth (COLO 205 colon) | growth (DU-145 prostate) | growth (K-562 leukemia) | growth (MALME-3M melanoma) | growth (MDA-MB-231 breast) | growth (RXF 393 renal) | growth (SF-268 CNS) | growth (SF-295 CNS) | growth (SF-539 CNS) | growth (UACC-257 melanoma)
1 | CS(=O)(=O)c1nccc(-c2c(-c3ccc(F)c(OCc4ccccc4)c3)nc3sccn23)n1 | 98.4% | 82.1% | 22.3% | 105% | 43.5% | -5.33% (active) | 74.1% | 103% | 80.5% | 106% | -64% (active) | 75.9% | 115% | 93.1% | 94.7% | 104% | 98.5% | 95.1% | 17.8%
2 | O=C(/C=C/c1cccc(O)c1)c1ccc(O)cc1 | 72% | 103% | 88.5% | 79.9% | 92.8% | 104% | 65.6% | 90.1% | 85% | 120% | 15.8% | 23.2% | 106% | 89.3% | 94.8% | 89.9% | 98.2% | 43.3% | 95.3%
3 | COc1cc(/C=C/C(=O)c2ccc(N3CCN(C)CC3)cc2)ccc1F | 84.4% | 67.3% | 84.2% | 86.4% | 102% | 54.3% | 97.2% | 76.7% | 88.4% | 64.9% | 88.3% | 7.19% (active) | 103% | 103% | 98.2% | 97.8% | 92.5% | 65.6% | 89.8%
4 | COc1cc(/C=C/C(=O)c2ccc(NC(=O)CSc3nnc(-c4ccc5nc(-c6ccccc6)[nH]c5c4)o3)cc2)cc(OC)c1OC | 92.7% | 99.3% | 96.9% | 114% | 92.5% | 142% | 95.3% | 105% | 75.4% | 115% | 91% | 58.3% | 109% | 93.6% | -6.89% (active) | 97.7% | 105% | 82.5% | 87.6%
5 | Cc1ccc(NC(=O)c2ccc(CN3CCN(C)CC3)c(C(F)(F)F)c2)cc1Oc1ccc(-c2[nH]nc3ncnc(N)c23)cc1 | 90.1% | 78.4% | 96.2% | 99.4% | 93.5% | 103% | 84.9% | 78.6% | 70.9% | 52.5% | 95.3% | 2.49% (active) | -12% (active) | 67.5% | 42.3% | 88% | 82.8% | 60.2% | 58.5%
6 | CS(=O)(=O)c1ccc(-c2nn(-c3ccccc3)cc2/C=C/C(=O)c2ccc(Br)cc2)cc1 | 100% | 101% | 95.4% | 105% | 93.9% | 114% | 82.6% | 96.5% | 91.5% | 113% | 100% | 47.3% | 71.3% | 88.3% | 93.7% | 99.4% | 104% | 102% | 96.3%
7 | Cn1cc(-c2nnc(N)nc2-c2cn(C)c3ccc(F)cc23)c2cc(F)ccc21 | 101% | 97.4% | 101% | 90.7% | 102% | 116% | 73.2% | 77.2% | 86.1% | 107% | 95.6% | 101% | 107% | 94.6% | 104% | 78.5% | 113% | 96.4% | 101%
8 | COCCC[C@H]1O[C@@](O)([C@H](C)[C@@H]2CC(OC)C(O)/C=C(C)/C=C(C)/C=C(\C)C(OC3O[C@@H](C)[C@H](O)C(O)[C@@H]3O)C(C)/C=C(C)/C=C(OC)/C=C(\C)C(=O)O2)C(OC)C(O)[C@]1(C)O[C@H]1C[C@@H](O)[C@H](O[C@H]2C[C@](C)(O)[C@H](O)C(C)O2)C(C)O1 (some centres not stated) | 41.2% | 38.2% | 97.4% | 68.9% | 52.1% | 88.2% | 34.2% | 40% | 73.1% | 40.4% | 48.5% | 21.2% | 51.1% | 84.1% | 47.6% | 73% | 24.8% | 79.2% | 3.39% (active)
